About 31,000 (8.9%) of roughly 350,000 compounds were called active. Entries that show only a call come without a potency. About 15% were inconclusive and are not listed. Calls come from the whole dose curve; as a rule, active = well fitted inhibition curve with a large enough effect; inconclusive = small, poorly fitted or top-dose-only effect; inactive = no such curve, though single readings can be large or run the other way. The full list was thinned out, with actives kept by preference. Where a structure was tested more than once in an assay, its records may differ in their call.
What follows are compounds tested against Histone-lysine N-methyltransferase EHMT2 (Homo sapiens) (UniProt Q96KQ7) (assay: qHTS Assay for Inhibitors of Histone Lysine Methyltransferase G9a). Conditions: G9a H3K9 monomethylation, AlphaScreen, 2 h; series mostly up to 59 µM.
Histone-lysine N-methyltransferase EHMT2 (Homo sapiens), sequence (Q96KQ7 913-1193 limits assumed): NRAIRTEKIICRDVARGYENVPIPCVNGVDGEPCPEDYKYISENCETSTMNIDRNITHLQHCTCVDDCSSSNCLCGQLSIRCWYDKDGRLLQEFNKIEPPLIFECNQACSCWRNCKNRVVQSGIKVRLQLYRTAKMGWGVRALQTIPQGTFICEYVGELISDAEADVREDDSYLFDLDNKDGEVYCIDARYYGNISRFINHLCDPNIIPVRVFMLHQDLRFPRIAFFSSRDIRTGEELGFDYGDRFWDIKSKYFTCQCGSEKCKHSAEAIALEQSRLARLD
How it was run: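 G9a (20 nM) preincubated 15 min RT with compounds, then 500 nM biotinylated H3K9 peptide and 20 uM SAM added; 2 h RT reaction. Monomethyl-H3K9 product detected by AlphaScreen with anti-H3K9me1 antibody, streptavidin donor and anti-rabbit IgG acceptor beads.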
Note: nearly all actives have a fitted effect of over 75% in size.
Potency is the fitted concentration of half-maximal effect.

SMILES	Potency	activity, negative = inhibition
COc1ccc(-c2nnc(SCC(=O)Nc3ccc(C(C)C)cc3)nc2-c2ccc(OC)c(OC)c2)cc1OC	inactive	
Cc1csc(=Nc2ccccc2)n1CCO	28.2 µM (active)	
CCCC[C@H]1C(=O)N(c2ccccc2)N(c2ccc(O)cc2)C1=O	7.94 µM (active)	
O=c1/c(=C/c2ccc(CNS(=O)(=O)c3ccccc3)o2)sc2n1CCN=2	39.8 µM (active)	
CCS(=O)(=O)N1Cc2ccccc2CC1C(=O)Nc1nc2ccc(F)cc2s1 (centres undefined)	31.6 µM (active)	
COc1ccccc1N1CCN(C(CNC(=O)C(=O)NCc2ccc(C)cc2)c2cccnc2)CC1 (centres undefined)	inactive	
Cc1ccc(Nc2nc(N3CCOCC3)nc(N3CCOCC3)n2)cc1Cl	inactive	
Cc1nn(C)c(Oc2ccccc2)c1[N+](=O)[O-]	inactive	
Cc1ccc(N2CC(NC(=O)Cc3cccs3)CC2=O)cc1 (centres undefined)	inactive	
CCOC(=O)c1c(NC(=O)CSc2cn(CC)c3ccccc23)sc2c1CCC2	56.2 µM (active)	
CC(C)OCCCNc1nc2c(c(=O)n(Cc3ccccc3F)c(=O)n2C)n1C	22.4 µM (active)	
CCCn1nc(C(=O)OCc2nc(N)nc(Nc3ccccc3C)n2)c2ccccc2c1=O		-4.37% [at 12.7 µM] (inactive)
Cc1ccc(CNC(=O)CSc2c3c(nc4cc(Cl)ccc24)CCCC3)cc1	inactive	
O=C(CN1C(=O)COc2ccc(S(=O)(=O)N3CCOCC3)cc21)N1CCN(c2cccc(Cl)c2)CC1	inactive	
COc1cccc(C(=O)N2CCC(n3nccc3NC(=O)C3CCOC3)CC2)c1 (centres undefined)		-5.15% [at 0.501 µM] (inactive)
O=C(NCCOCc1ccc(Cl)cc1)c1ncn[nH]1	inactive	
COc1ccc(F)cc1C(=O)COC(=O)c1n[nH]c(=O)c2ccccc12	inactive	
CCOC(=O)C1=C(N)N(c2ccc(C)cc2)C2=C(C(=O)CCC2)C1c1cccs1 (centres undefined)	inactive	
O=c1cc(-c2ccccc2)[nH]c2nc(Cl)ccc12	20 µM (active)	48.3% [at 12.7 µM] (inactive)
COCCCNC(=O)c1ccc(NC(=O)c2nsc3ccccc23)cc1	inactive	
COc1ccccc1NC(=O)c1cc(S(=O)(=O)NCCc2ccccc2)ccc1F	inactive	
O=C(C1CC1)N1CCc2cc(Br)cc(S(=O)(=O)N3CCN(c4ccccc4F)CC3)c21	inactive	
S=C(NCc1ccc(Cl)cc1)NC1CCCCC1	inactive	
COc1cccc(N(CC(=O)NC2CCCC2)C(=O)Cn2nnc(-c3ccc(C)o3)n2)c1	inactive	

SMILES	Potency	activity, negative = inhibition
O=C(CCNC(=O)c1ccccc1)Nc1nc2ccccc2s1		-6.33% [at 0.501 µM] (inactive)
Cc1nc2ccccc2c(-c2ccccc2)c1C(=O)c1ccccc1	inactive	
COc1ccc(-c2nc(CN3CCC(C(=O)NCc4ccccc4)CC3)c(C)o2)cc1OC	inactive	
CCOc1cc(N2CCOCC2)c(OCC)cc1NC(=O)c1cc(C)nc2ccccc12	inactive	
Cc1ccc(O)c(NC(=O)c2cc(-c3ccco3)on2)c1		-12.3% [at 102 µM] (inactive)
O=C1C=C(c2cccc(Br)c2)C[C@@H](c2ccc(F)cc2)C1		-5.82% [at 0.501 µM] (inactive)
Cc1ccnc(NS(=O)(=O)c2ccc(NC(=O)c3oc4ccc(F)cc4c3C)cc2)n1		6.53% [at 0.501 µM] (inactive)
COc1cc2[nH]c(=O)n(Cc3ccc(C(=O)NCc4ccc(C)cc4)cc3)c(=O)c2cc1OC	inactive	
COc1ccnc2c1c(=O)n(Cc1cccc(F)c1)c(=O)n2C	inactive	
Cc1ccc(N(CC(=O)NCC(C)c2ccccc2)S(=O)(=O)N(C)C)cc1 (centres undefined)	inactive	
CC(C)OC(=O)c1c(NC(=O)c2ccco2)sc2c1CCCC2	inactive	
O=C(CCN1C(=O)C2CCCCC2C1=O)Nc1ccc(OC(F)F)cc1 (centres undefined)	inactive	
COc1cc(N=Cc2c(O)c3ccccc3oc2=O)c(OC)cc1Cl		16.1% [at 0.501 µM] (inactive)
C=CCNc1nc(N)c([N+](=O)[O-])c(NC2CCCCC2)n1	inactive	
Cc1cc(N2CCN(c3cccc(C(F)(F)F)c3)CC2)n2nc(-c3ccccc3)nc2n1	inactive	
COc1cccc(/C=C2\C=C(c3ccc(C)cc3)OC2=O)c1OC(C)=O	inactive	
COc1ccc(NC(=O)Cn2cc(C(=O)c3ccncc3)c(=O)c3cc(C)ccc32)cc1Cl		3.8% [at 12.7 µM] (inactive)
CCOC(=O)C1=C(C)NC(=O)NC1c1ccccc1 (centres undefined)		-1.24% [at 102 µM] (inactive)
CCCN(CCC)C(=O)C1CCCN(c2ncnc3c2nc2n3CCCCC2)C1 (centres undefined)	inactive	
Cc1ccc(C2=CSC3=NS(=O)(=O)CCN23)cc1C	inactive	
CCN(CC)CCNC(=O)Cn1ncc2c3ccccc3n(Cc3ccccc3C)c2c1=O	inactive	
COc1ccc(C(=O)NC2CCN(C(=O)Nc3ccc(F)cc3)CC2)cc1	inactive	
Cc1cccn2c(=O)c(/C=C3\SC(=S)N(CC(C)C)C3=O)c(NCCCOC(C)C)nc12	inactive	
Cc1ccccc1OCC(=O)Nc1nnc(S(=O)(=O)N2CCCC2)s1	2.24 µM (active)	

SMILES	Potency	activity, negative = inhibition
CCOC(=O)CN1C(=O)C(O)(CC(=O)c2ccccn2)c2ccccc21 (centres undefined)	inactive	
CCOc1cc(C(=S)N2CCOCC2)ccc1O	4.47 µM (active)	
CCCCn1c(N)c(N(CC)C(=O)c2ccc(N(C)S(=O)(=O)c3ccc(C)cc3)cc2)c(=O)[nH]c1=O		8.91% [at 12.7 µM] (inactive)
CCC(CC)c1nnc(NC(=O)/C=C/c2ccco2)s1	inactive	
CCCNC(=S)N1CCC(NC(=O)c2ccc(OC)cc2)CC1		28.9% [at 102 µM] (inactive)
C=CCNC(=S)N/N=C/c1ccc(OCc2ccccc2)cc1	inactive	
Cc1ccc(CN2COc3cc(C)c4c(oc(=O)c5ccccc54)c3C2)cc1	12.6 µM (active)	
COC(=O)C1=NN(c2ccccc2)C2C(=O)N(c3ccccc3OC)C(=O)C12 (centres undefined)	inactive	
COc1ccccc1N1N=C(c2cccs2)CC1c1ccccc1 (centres undefined)	inactive	
O=C(CSc1nnnn1C1CCCC1)N1CCCCC1	inactive	
Cc1c(-c2nc(-c3ccc4c(c3)OCO4)no2)nnn1-c1ccc(Br)cc1F	inactive	
Cc1ccc2nc(-c3cccnc3)c(NC3CCCC3)n2c1	inactive	
O=S(=O)(NC1CC1)c1ccc(Cl)cc1		12.4% [at 102 µM] (inactive)
COc1ccc(-n2c(=O)c3ccccc3n(Cc3ccccc3Cl)c2=O)cc1	inactive	
Cc1ccc(C)c(Cn2c(CCCNC(=O)C3CCCCC3)nc3ccccc32)c1	inactive	
COc1cc(C(=O)Nc2ccc(OCc3cc(=O)n4ccc(C)cc4n3)cc2)cc(OC)c1OC	inactive	
Cc1ccc(S(=O)(=O)N2CCCCC2)cc1NC(=O)c1cccnc1	inactive	
O=C(CN1C(=O)C2C3C=CC(C3)C2C1=O)Nc1nc(-c2ccccn2)cs1 (centres undefined)	39.8 µM (active)	
CCNC(=S)N1CCN(CCN=CC2=C(O)CC(C)(C)CC2=O)CC1		26.3% [at 102 µM] (inactive)
O=C(NCCS(=O)(=O)N1CCN(c2ccc(F)cc2)CC1)c1ccc2c(c1)OCO2	inactive	
CCCCn1c(N)c(N(CC(C)C)C(=O)c2ccc(-n3c(C)ccc3C)cc2)c(=O)[nH]c1=O	56.2 µM (active)	
NC(=O)C[C@@H]1NC(=O)CNC(=O)c2cc([N+](=O)[O-])cc(I)c2NCCC(C(N)=O)NC1=O (some centres undefined)	11.2 µM (active)	
Cc1cccc(Cn2c(SCCO)nc3c2c(=O)n(C)c(=O)n3C)c1	inactive	
CC(O)CNCCOc1cccc(Oc2ccccc2)c1 (centres undefined)	31.6 µM (active)	

SMILES	Potency	activity, negative = inhibition
O=C(CCn1c(=O)[nH]c2ccccc2c1=O)NCCCN1CCN(c2cccc(Cl)c2)CC1	inactive	
COc1ccccc1OCCCn1c(-c2ccc(Cl)cc2)nc2ccccc2c1=O	inactive	
O=C(CNC(=O)c1cccnc1)N/N=C/c1cc(Br)c(O)c(Br)c1	inactive	
CCOc1ccc(NC(=O)CN(C)C(=O)COc2cccc(CC)c2)cc1OCC		-17.2% [at 0.501 µM] (inactive)
O=c1c2ccccc2ccc2ccc(P(=O)(O)O)cc12		2.62% [at 0.501 µM] (inactive)
O=C1N/C(=N\N=C\c2ccco2)SC1Cc1ccc(F)cc1 (centres undefined)	inactive	
CCCC(=O)N(CCc1ccccc1)Cc1nc2ccccc2c(=O)[nH]1	inactive	
CCOc1ccc(CNC(=O)Cn2cc3c(n2)-c2c(oc(C(=O)N4CCCC4)c2C)CC3)cc1	inactive	
CCOC(=O)C(Cc1ccc(N)cc1)N1C(=O)c2ccccc2C1=O (centres undefined)	50.1 µM (active)	
O=C(NCc1ccc(Cl)cc1)c1cc2c(nc3sccn32)s1	35.5 µM (active)	
CCN1CCN(C(c2cccnc2)c2cc(Cl)c3cccnc3c2O)CC1 (centres undefined)	1.12 µM (active)	
O=C(Nc1ccc(Cl)cc1)Nc1ccc(C(=O)N2CCOCC2)cc1	inactive	
CNC(=O)CSc1nnc(CCc2ccccc2)n1-c1ccccc1	inactive	
COc1ccccc1-c1nn(Cc2ccccc2)cc1C(=O)N1CCN(c2ncccn2)CC1		21.8% [at 12.7 µM] (inactive)
Cc1[nH]c2ccccc2c1/C=N\NC(=O)Cn1nnc(-c2ccccc2)n1	inactive	
COc1ccc(Cc2nnc(NS(=O)(=O)Cc3ccccc3)s2)cc1	inactive	
O=C(CCc1ccccc1)Nc1nn[nH]n1	inactive	
CC(C)(C)c1ccc(C(=O)NCC(c2ccco2)S(=O)(=O)c2ccc(F)cc2)cc1 (centres undefined)	inactive	
COCCCn1c(SCC(=O)Nc2oc(C)c3c(C)n[nH]c(=O)c23)nc2sc3c(c2c1=O)CCC3	6.31 µM (active)	
O=C(Nc1c(-c2ccc(F)cc2)nc2ccccn12)c1cccc(F)c1	inactive	
CSc1ccc(S(=O)(=O)NCc2ccc(Cl)cc2)cc1		15.9% [at 12.7 µM] (inactive)
